Consider 36 compounds from ChEMBL document CHEMBL1157539, “Thousands of chemical starting points for antimalarial lead identification” (Nature, 2010).

The test system of this test is HepG2. The test is described as follows: GSK_TCMDC: Percent inhibition of human HepG2 cell line. Test compounds present at 10uM. Format: functional.
Take `CC(C)CN(c1nc(C(=O)NNC(=O)[C@H](CC2CC2)NC(=O)c2cc3cc(OCCN4CCCCC4)ccc3o2)cs1)C1CC1`: the Inhibition (commonly the change of the read-out against control, counted positive when it falls) was 2%.

On to `COc1ccc(-c2nc(NC(=O)CSc3ccc([N+](=O)[O-])cc3)sc2C)cc1`, for which the Inhibition is given as 0%. The same measure for `C=Cc1sc(CNCCCNc2cc(=O)c3ccccc3[nH]2)c(C)c1Br`: 0%. The result for `CN1CCN(CCCN(Cc2ccc(-c3ccc(CNCc4ccc5c(c4)OCO5)cc3)cc2)C(=O)Nc2ccccc2)CC1.O=C(O)C(F)(F)F` reads 36%. `CNC(=O)c1cnc(Nc2ccc(N3CCN(C)CC3)cc2)nc1Nc1cccc(OC)c1.O=C(O)C(F)(F)F` returned an Inhibition of 19%. In turn, `C=CCn1c(SCC(=O)Nc2cc(Cl)ccc2Cl)nc2sc(C)cc2c1=O` came in with an Inhibition of 8%. For the compound `Cc1[nH]c(C)c(-c2ccc(OCc3ccc(OC(F)(F)F)cc3)nc2)c(=O)c1Br`, the Inhibition amounted to 10%. As to `CCN(CC)CCN(Cc1ccc(-c2ccc(C(F)(F)F)cc2)cc1)C(=O)Cn1c(CCc2ccc(F)c(C#N)c2)nc(=O)c2ccccc21.O=C(O)C(O)C(O)C(=O)O`, the Inhibition is listed as 18%.

As for `CC(C)C(NC(=O)c1c(F)cccc1F)C(=O)Nc1ccc(Cc2nc3ccccc3s2)cc1` (stereo unspecified), the Inhibition amounted to 0%. The same measure for `Oc1ccc(Cl)cc1-c1cc(C(F)(F)F)nc(-c2ccccc2)n1`: 20%; for `CCOC(=O)c1[nH]c2ccc(F)cc2c1NC(=O)CN1CCN(c2cccc(C(F)(F)F)c2)CC1`: 12%. In the case of `CC(C)(CNC(=O)[C@@H]1CCCN(CCOc2ccc(F)c(F)c2)C1)c1nc(-c2ccc(Cl)c(O)c2)c(-c2ccncc2)[nH]1.Cl`, the Inhibition is recorded as 72%. Compound `O=C(NC1CCN(CCCc2ccccc2)CC1)c1ccc(-c2cccc(C(F)(F)F)c2)s1.O=C(O)C(F)(F)F` came in with an Inhibition of 93%.

Turning to `COc1ccc(CN2CCC(N3CCc4cc(NC(=O)c5cc(C)on5)ccc43)C2)cc1Cl` (stereo unspecified), the Inhibition amounted to 15%. Consider `COc1cc(NC(=O)/C=C/c2ccccc2OC(F)(F)F)cc(OCCN2CCN(CCN3CCOCC3)CC2)c1.O=C(O)C(=O)O`, for which the Inhibition is 20%. On to `CC(C)c1cc(Oc2c(I)cc(CCNCc3ccccc3)cc2I)ccc1O.Cl`, for which the Inhibition came out at 42%. On to `O=C(O)C(F)(F)F.c1cc(CNCCc2ccncc2)cc(-c2ccc(-c3nc4ccccc4[nH]3)cc2)c1`, for which the Inhibition is listed as 28%. The compound `COc1cc(Cc2cnc(N)nc2N)cc(OCc2cccc(C(=O)O)c2)c1OC.Cl` gave an Inhibition of 8%. Consider `CCOC(=O)N1CCC(NC(=O)c2ccc(C(C)(C)C)cc2OC)CC1`, for which the Inhibition stood at 0%. In turn, `CCc1cc(Cc2cnc(N)nc2N)cc(CC)c1OC` came in with an Inhibition of 3%. `CN(C)CCCOc1ccc(CNCc2cccc(Oc3ccc(Cl)cc3)c2)cc1.O=C(O)C(F)(F)F` had an Inhibition of 52%. For the compound `O=C(NCCCCN1CCC(c2ccc3c(c2OCc2ccncc2)CCCC3)CC1)c1ccc(NC(=O)c2ccc(Cl)cc2)cc1`, the Inhibition was determined as 62%. Take `COc1ccc2nc3cc(Cl)ccc3c(NCCN3CCN(C)CC3)c2c1.Cl`: the Inhibition amounted to 29%. Compound `CCOC(=O)C1=C(C)N=c2sc(=Cc3cc(Cl)ccc3O)c(=O)n2C1c1cc(OC)c(OC)cc1Br` (stereo unspecified) yielded an Inhibition of 6%. The compound `CCOc1ccc(C(C)NC(=O)c2ccc(OC)c(Br)c2)cc1OCC` (stereo unspecified) had an Inhibition of 9%. `CC(C)(CNC(=O)[C@@H]1CCCCN1)c1nc(-c2ccc(Cl)c(O)c2)c(-c2ccncc2)[nH]1.Cl` came in with an Inhibition of 0%. Turning to `Cc1cccc2nc(-c3ccc(-c4ccc(CNCCCN5CCCC5=O)cc4)s3)[nH]c12.O=C(O)C(F)(F)F`, the Inhibition was 17%. On to `Cc1ccc(Oc2ncccc2C(=O)Nc2cccc3cccnc23)c(C)c1`, for which the Inhibition is on record as 0%. As to `O=C(Nc1cccc(CN2CCCN(CCc3ccccc3)CC2)c1)c1cc2ccccc2s1.O=C(O)C(F)(F)F`, the Inhibition stood at 37%. The result for `O=C(Nc1ccc(-c2cncc(NCCCN3CCCC3)c2)cc1)c1ccccc1` reads 0%. As to `Cc1ccc(NS(=O)(=O)c2ccc(-c3ccccc3)cc2)c(Cn2cnc(N3CCCNCC3)cc2=O)c1.O=C(O)C(F)(F)F`, the Inhibition was determined as 10%. Turning to `COc1ccc(O)c(Cc2cnc3nc(N)[nH]c(=O)c3c2C)c1.CS(=O)(=O)O`, the Inhibition is listed as 30%. Turning to `Cc1ccc(O)c(CN2CCCC(COC(c3ccc(F)cc3)c3ccc(F)cc3)C2)c1` (stereo unspecified), the Inhibition came out at 19%. The same measure for `O=C(Cc1ccc(-c2ccccc2)cc1)N[C@H]1CCN(Cc2ccc(OCCCN3CCCCC3)cc2)C1`: 36%; for `Cc1cc(N2CCCC2=O)ccc1-c1ccc(C(=O)N2CCC(Oc3cccc(Cl)c3)CC2)cc1`: 34%. `c1ccc(OCCCCN2CCCCC2)cc1` displayed an Inhibition of 2%.
